The full list was thinned out, with hits kept by preference.
PD-1 reversal: activators reversing PD-1 mediated T-cell inhibition. AID 2316. 29,000 tested, under 10 active. primary human CD4 T cells, PD-L1 beads, CellTiter-Glo 96 h. activation, % (no concentration beside the values); call rule not given here
U2OS ROS induce: raises reactive oxygen species in U2OS cancer cells; U2OS ROS induction, H2DCF-DA fluorescence; ROS induction (% of piperlongumine), % at 10 µM; 46,000 tested, 2% active; AID 624156; in the data active = ROS induction above about 79%, passing the limit was not always enough; inconclusive = no clear call, values can overlap the other calls
Numbers stand for hits; - = inactive; ? = inconclusive; . = no result shown.

SMILES | PD-1 reversal | U2OS ROS induce
COc1cccc(C(=O)NCCc2csc3nc(-c4ccc(C)cc4)nn23)c1OC | . | -
O=C(Cn1ccc2ccccc2c1=O)NCCC(=O)NC1CC1 | . | -
COc1cccc(S(=O)(=O)N(C)C[C@@H]2Oc3ncc(C#Cc4ccc(F)cc4)cc3C(=O)N([C@H](C)CO)C[C@@H]2C)c1 | . | 102.7
COc1cc(C2NCCS2)cc(OC)c1OC (centres undefined) | - | -
Cc1noc(C)c1NC(=O)Nc1ccc2c(c1)CC(=O)N([C@H](C)CO)C[C@H](C)[C@H](CN(C)Cc1ccc3c(c1)OCO3)O2 | - | -
C[C@H]1CN([C@@H](C)CO)C(=O)Cc2cc(NS(=O)(=O)c3ccc(F)cc3)ccc2O[C@H]1CN(C)S(=O)(=O)c1ccccc1 | - | 106
O=S(=O)(c1ccc(Cl)cc1)N1CCN(C(=S)NCc2ccco2)CC1 | - | -
C[C@@H]1CCCCO[C@H](CN(C)Cc2ccc3c(c2)OCO3)[C@@H](C)CN([C@H](C)CO)C(=O)c2cc(NS(=O)(=O)c3ccc(Cl)cc3)ccc2O1 | - | -
Cc1noc(C)c1NC(=O)Nc1ccc2c(c1)CC(=O)N([C@@H](C)CO)C[C@H](C)[C@H](CN(C)Cc1ccc3c(c1)OCO3)O2 | - | 124
COc1cccc(S(=O)(=O)N(C)C[C@@H]2Oc3ncc(-c4cccc(F)c4)cc3C(=O)N([C@H](C)CO)C[C@@H]2C)c1 | . | -
Cc1cccc(OCC(=O)Nc2ccccc2C(=O)NC(C)(C)C)c1 | - | -
O=C(/C=C/c1ccccc1)Nc1ncnc2sc3c(c12)CCC3 | . | -
O=S(=O)(NCC1CCN(Cc2cccc(OCCO)c2)CC1)c1ccc(Cl)c(Cl)c1 | . | 122.6
C[C@@H]1CCCCO[C@@H](CN(C)C(=O)Nc2ccc(C(F)(F)F)cc2)[C@@H](C)CN([C@H](C)CO)C(=O)c2cc(NS(=O)(=O)c3ccccc3)ccc2O1 | . | 102
Cc1cccc(NC(=O)C(C)N(c2ccc(Oc3ccccc3)cc2)S(C)(=O)=O)c1 (centres undefined) | - | -
C[C@@H]1CCCCO[C@@H](CN(C)S(=O)(=O)c2ccccc2)[C@@H](C)CN([C@H](C)CO)C(=O)c2cc(NS(=O)(=O)c3ccc(Cl)cc3)ccc2O1 | - | 113.0
Nc1cc(N)nc(SCC(=O)Nc2ccc(Oc3ccccc3)cc2)n1 | - | -
O=C(NCCCCCNC(=O)/C(Cc1ccccc1)=N/O)OCc1ccccc1 | . | -
O=C(Cn1cc(C(=O)C2CC2)c2ccccc21)Nc1ccccc1C(F)(F)F | - | -
COC(=O)C1=C(C)Nc2ncnn2C1c1ccc(OCC(=O)N2CCOCC2)c(OC)c1 (centres undefined) | - | -
Cc1ccc(S(=O)(=O)Nc2ccc3c(c2)CC(=O)N([C@H](C)CO)C[C@H](C)[C@H](CN(C)S(=O)(=O)c2cccs2)O3)cc1 | - | 96
C[C@H](CO)N1C[C@H](C)[C@H](CN(C)Cc2ccc(-c3ccccc3)cc2)Oc2ccc(NS(=O)(=O)c3cccs3)cc2CC1=O | - | 78.4
C[C@@H]1CN([C@@H](C)CO)C(=O)Cc2cc(NC(=O)Nc3ccccc3)ccc2O[C@@H]1CN(C)CC1CCCCC1 | . | 94.5
C[C@@H]1CCCCO[C@@H](CN(C)S(=O)(=O)c2ccccc2)[C@@H](C)CN([C@H](C)CO)C(=O)c2cc(NC(=O)Nc3ccc(C(F)(F)F)cc3)ccc2O1 | - | 183
CC(C)OC(=O)COc1cc2oc(=O)c3c(c2cc1Cl)CCC3 | . | -
SMILES | PD-1 reversal | U2OS ROS induce
O=C1O[C@@H](c2ccccc2)[C@@H](c2ccccc2)N2[C@@H](c3ccccc3OCCO)[C@]3(C(=O)Nc4ccc(C#CCCO)cc43)[C@@H](C(=O)NC[C@H](O)c3ccccc3)[C@H]12 | . | -
CSc1sc(C(=O)Sc2ccccc2)cc1S(=O)(=O)C(C)C | - | 80
O=C(N/N=C\c1cc(Br)ccc1O)c1ccccc1O | . | -
Cc1cc(-c2ccco2)n(CC(=O)NCc2ccccc2Cl)n1 | . | -
COc1ccc(-c2cc(C(=O)OCC(=O)c3ccccc3)c3cccc(Cl)c3n2)cc1 | . | -
COc1ccc(C#Cc2cnc3c(c2)C(=O)N([C@H](C)CO)C[C@H](C)[C@H](CN(C)C(=O)Nc2cccc4ccccc24)O3)cc1OC | . | 147.7
C[C@@H]1CN([C@H](C)CO)C(=O)Cc2cc(NS(=O)(=O)c3ccc(Cl)cc3)ccc2O[C@H]1CN(C)Cc1ccccc1 | . | -
C[C@H](CO)N1C[C@H](C)[C@H](CN(C)Cc2ccc(-c3ccccc3)cc2)Oc2ccc(NS(=O)(=O)c3ccc(Cl)cc3)cc2CC1=O | - | 142.3
CCN1C(=O)/C(=C\c2ccc(N(C)C)cc2Cl)OC1=S | . | 929
CCC(C)CCCCCCCCC1CC(=O)NC(CCC(N)=O)C(=O)NC(CC(C)C)C(=O)NC(CC(C)C)C(=O)NC(C(C)C)C(=O)NC(CC(=O)O)C(=O)NC(CC(C)C)C(=O)NC(C(C)C)C(=O)O1 (centres undefined) | - | -
O=C(CSc1nnc(-c2cccc(Br)c2)n1-c1ccccc1)Nc1ccccc1[N+](=O)[O-] | - | -
Cc1ccc(S(=O)(=O)N(C)C[C@@H]2Oc3ccc(NS(=O)(=O)c4ccc(Cl)cc4)cc3CC(=O)N([C@H](C)CO)C[C@H]2C)cc1 | . | -
COc1ccc(/C=C2\OC(=S)N(C)C2=O)cc1 | . | -
C=C1C(=O)OC2C3=C(C)C(=O)CC3C(C)CC(O)C12 (centres undefined) | - | -
CN(C)C(=O)[C@]1(Cc2ccccc2)N=C(c2ccc(OCCCO)cc2)O[C@@H]1c1ccccc1 | . | -
C[C@H]1CN([C@@H](C)CO)C(=O)Cc2cc(NC(=O)Nc3ccccc3)ccc2O[C@@H]1CN(C)CC1CCCCC1 | - | -
O=C1Nc2cc(C(=O)N3CCc4ccccc4C3)ccc2Sc2ccccc21 | . | -
CCCCC1(CC(=O)N2CCOCC2)C(=O)N(c2ccccc2)N(c2ccccc2)C1=O | . | -
CN(C(=O)CN1N=C(c2ccc(Cl)cc2)CCC1=O)c1ccccc1 | . | -
CCc1nc2sc3c(NCCc4ccccc4)ncnc3c2c2c1CCCC2 | . | -
C[C@H](CO)N1C[C@H](C)[C@@H](CN(C)Cc2ccc(Oc3ccccc3)cc2)Oc2ccc(NS(=O)(=O)c3cccs3)cc2C1=O | . | 93.2
O=S(=O)(N[C@@H]1CCCN(Cc2cccc(OCCO)c2)C1)c1ccc(Cl)c(Cl)c1 | . | -
O=S(=O)(Nc1nc2ccccc2nc1-[n+]1ccccc1)c1ccccc1 | . | -
COc1cc(NC(=O)Cc2ccc(F)cc2)cc(S(=O)(=O)c2ccc(Cl)cc2)c1 | - | -
Cc1ccc(NC(=O)CSc2nc3cc(Cl)ccc3s2)c(C)c1 | - | ?
SMILES | PD-1 reversal | U2OS ROS induce
O=C(O)CCCCCCC(=O)N/N=C/c1cc(Br)ccc1O | . | -
O=C(Nc1cc(Cl)cc(Cl)c1)c1cc(S(=O)(=O)N2CCCc3ccccc32)ccc1F | . | -
COc1ccc(CNC(=O)c2ccc(C)c(C)c2)cc1 | . | -
C[C@@H]1CN([C@H](C)CO)C(=O)Cc2cc(NS(=O)(=O)c3ccccc3)ccc2O[C@H]1CN(C)Cc1ccc(C(F)(F)F)cc1 | - | 216.7
C[C@H]1CN([C@@H](C)CO)C(=O)c2cc(NS(=O)(=O)c3cccs3)ccc2O[C@H]1CN(C)Cc1ccc(Oc2ccccc2)cc1 | - | -
c1ccc(Nc2ncnc3sc4c(c23)CCCC4)cc1 | . | 103.5
C=CCN1Cc2ccccc2[C@@H]2OC(c3ccc(OCCCO)cc3)=N[C@]2(CC=C)C1=O | . | -
CCN(CC(=O)Nc1ccc(C)c(C)c1)S(=O)(=O)c1ccc(C)cc1 | - | -
C[C@@H]1CN([C@H](C)CO)C(=O)c2cccc(NS(=O)(=O)c3ccc(F)cc3)c2O[C@H]1CN(C)C(=O)Nc1ccc(C(F)(F)F)cc1 | - | 92

Bioassay records as filed in PubChem BioAssay.
